Reference: PubChem BioAssay (NCI)
The panel holds about 79,000 compounds, 15% with a hit somewhere; the sample as a whole holds those more often. Active and inactive are the calls of the source. No stated cut-off is given here; in the data, active means growth inhibition above about 70%; inactive means the rest.

How the values were obtained:
[1] = NCI Yeast Anticancer Drug Screen. Data for the rad50 strain (AID 155);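 further: 0% = growth of vehicle-only cultures of the same strain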; settings: S. cerevisiae rad50 strain growth inhibition, stronger effect = higher value
In short: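 Relative growth inhibition (compound vs vehicle) was measured in yeast with a defined repair-gene alteration.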

[2] = NCI Yeast Anticancer Drug Screen. Data for the mec2-1 strain (AID 157); settings: S. cerevisiae mec2-1 strain, stronger effect = higher value
In short: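 Growth inhibition is read against vehicle-treated controls after compound exposure of the mec2-1 yeast strain, which is defective in DNA damage repair or cell cycle control.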

[3] = NCI Yeast Anticancer Drug Screen. Data for the sgs1 mgt1 strain (AID 161);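 further: 0% = growth of cultures given vehicle only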; settings: S. cerevisiae sgs1 mgt1 strain, stronger effect = higher value
In short: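 Yeast cells carrying a defined DNA-repair defect were exposed to test compounds. Growth inhibition was measured relative to vehicle-treated controls.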

[4] = NCI Yeast Anticancer Drug Screen. Data for the cln2 rad14 strain (AID 165);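 further: 0% = growth equal to vehicle treated cultures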; settings: S. cerevisiae cln2 rad14 strain, stronger effect = higher value
In short: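 Growth inhibition, relative to vehicle-treated controls, is the read-out. The test organism is a yeast strain with defined genetic alterations, cln2 rad14.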

[5] = NCI Yeast Anticancer Drug Screen. Data for the bub3 strain (AID 167); settings: S. cerevisiae bub3 mutant strain, stronger effect = higher value
In short: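 Screening used yeast with an engineered genetic alteration affecting cell cycle control. Compound-exposed cultures were compared with vehicle cultures, and reduced growth was taken as inhibition.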

[6] = NCI Yeast Anticancer Drug Screen. Data for the mlh1 rad18 strain (AID 175); settings: S. cerevisiae mlh1 rad18 strain growth inhibition, stronger effect = higher value
In short: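 Cells of a genetically altered yeast strain, deficient in DNA damage repair, were treated with compound. Their growth was then compared with that of vehicle-treated cultures to give inhibition.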

[7] = at 5.0 µM (retest, dose inferred, filed as 0.5)
[8] = at 50.0 µM (retest, dose inferred, filed as 5.0)

Measured: growth inhibition

O=C(/C=C\c1ccc([N+](=O)[O-])o1)/C=C/c1ccc([N+](=O)[O-])o1
inactive: [1]; [7] 36% | [2]; [7] 33% | [3]; [7] 52% | [4]; [7] 28% | [5]; [7] 38%
active: [1]; [8] 96% | [1]; at 50.0 µM 96.8% | [2]; [8] 98% | [2]; at 50.0 µM 97.1% | [3]; [8] 98% | [3]; at 50.0 µM 95% | [4]; [8] 97% | [4]; at 50.0 µM 92.7% | [5]; [8] 97% | [5]; at 50.0 µM 94.9% | [6]; [7] 91% | [6]; [8] 96% | [6]; at 50.0 µM 98.2%

Cc1ccc(NNC2=NC(=S)NC(=O)C2)cc1
inactive: [1]; [7] 12% | [2]; [7] 8% | [3]; [7] 18% | [4]; [7] -8% | [5]; [7] 9% | [6]; [7] 18%
active: [1]; [8] 97% | [1]; at 50.0 µM 97.5% | [2]; [8] 98% | [2]; at 50.0 µM 96.9% | [3]; [8] 97% | [3]; at 50.0 µM 80.6% | [4]; [8] 95% | [4]; at 50.0 µM 84.8% | [5]; [8] 97% | [5]; at 50.0 µM 97.8% | [6]; [8] 97% | [6]; at 50.0 µM 98.3%

CCOCCOC(=O)c1cc([N+](=O)[O-])cc([N+](=O)[O-])c1
active: [1]; [8] 94% | [2]; [8] 98% | [3]; [8] 93% | [5]; [8] 94% | [5]; at 50.0 µM 91.7% | [6]; [8] 98% | [6]; at 50.0 µM 95.9%
inactive: [1]; [7] -4% | [1]; at 50.0 µM 60.2% | [2]; [7] -5% | [2]; at 50.0 µM 66.3% | [3]; [7] -3% | [3]; at 50.0 µM 53.8% | [4]; [7] -3% | [4]; [8] 41% | [4]; at 50.0 µM -1.5% | [5]; [7] -8% | [6]; [7] 2%

CCOC(=O)CCC(=O)Oc1ccc2c(c1OC(=O)CCC(=O)OCC)C(=O)c1ccccc1C2=O
inactive: [1]; [7] 25% | [2]; [7] 11% | [3]; [7] 50% | [4]; [7] 13% | [4]; at 50.0 µM 66% | [5]; [7] 8% | [5]; at 50.0 µM 60.5% | [6]; [7] 22%
active: [1]; [8] 97% | [1]; at 50.0 µM 87.5% | [2]; [8] 97% | [2]; at 50.0 µM 78.8% | [3]; [8] 98% | [3]; at 50.0 µM 83% | [4]; [8] 97% | [5]; [8] 96% | [6]; [8] 97% | [6]; at 50.0 µM 95%

CCOc1c(N=Nc2ccccc2Cl)c(C)nn1C(=S)S
active: [1]; at 50.0 µM 89.3% | [2]; at 50.0 µM 80.7% | [3]; at 50.0 µM 77.3% | [4]; at 50.0 µM 92.2% | [5]; at 50.0 µM 74% | [6]; at 50.0 µM 96%
inactive: [1]; [7] -9% | [1]; [8] 36% | [2]; [7] -15% | [2]; [8] 9% | [3]; [7] 8% | [3]; [8] 4% | [4]; [7] -42% | [4]; [8] -6% | [5]; [7] -20% | [5]; [8] 17% | [6]; [7] -23% | [6]; [8] 40%

CCS(=O)(=O)c1ccc(NC(=O)OC2CC(C)CCC2C(C)C)cc1 (centres undefined)
active: [1]; [8] 90% | [1]; at 50.0 µM 90.5% | [2]; [8] 94% | [2]; at 50.0 µM 91.6% | [3]; [8] 91% | [3]; at 50.0 µM 89.5% | [4]; [8] 91% | [4]; at 50.0 µM 86.7% | [5]; [8] 94% | [5]; at 50.0 µM 90.8% | [6]; [8] 92% | [6]; at 50.0 µM 92.1%
inactive: [1]; [7] 14% | [2]; [7] 18% | [3]; [7] 15% | [4]; [7] 12% | [5]; [7] 11% | [6]; [7] 20%

COc1cc([C@@H]2c3cc4c(cc3[C@@H](OC3OC5CO[C@@H](c6cccs6)OC5C(O)C3O)[C@H]3COC(=O)[C@H]23)OCO4)cc(OC)c1O (some centres undefined)
active: [1]; [7] 74% | [1]; [8] 96% | [1]; at 50.0 µM 86.6% | [2]; [8] 92% | [2]; at 50.0 µM 74.8% | [3]; [8] 77% | [4]; [8] 79% | [5]; [8] 74% | [6]; [8] 86%
inactive: [2]; [7] 5% | [3]; [7] 6% | [3]; at 50.0 µM 63.7% | [4]; [7] -3% | [4]; at 50.0 µM 47.6% | [5]; [7] -2% | [5]; at 50.0 µM 49.8% | [6]; [7] 5% | [6]; at 50.0 µM 64.7%

O=C(CSc1nnc(-c2ccc(N=Cc3ccc(Cl)cc3)cc2)o1)Nc1ccccc1Cl
inactive: [1]; [7] 22% | [1]; [8] 57% | [1]; at 50.0 µM 54.8% | [2]; [7] -10% | [2]; [8] 44% | [2]; at 50.0 µM -11.8% | [3]; [7] 7% | [3]; [8] 40% | [3]; at 50.0 µM 6.25% | [4]; [7] 14% | [4]; [8] 28% | [4]; at 50.0 µM -54.5% | [5]; [7] -1% | [5]; [8] 20% | [5]; at 50.0 µM -11.8% | [6]; [7] 2% | [6]; [8] 58% | [6]; at 50.0 µM 20.4%
